Where “and” joins values, the source holds several entries; their conditions need not be identical. Equal entries are not always repeated. Hit rate of the full screen: of about 320,000 compounds, about 1,300 (0.41%) were called active. Roughly 3% stayed inconclusive and do not appear here. No rule for the calls is given here. These entries were drawn from the full list. Measured potencies and affinities stand elsewhere.
Assay: growth inhibition of non-replicating M. tuberculosis (AID 488890);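 also: plate controls were DMSO cells for no effect and high antibiotic wells for full effect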
Conditions: Mycobacterium tuberculosis non-replicating, at 25 µM, stronger effect = higher value

Structure (SMILES)	inhibition
O=C(c1ccco1)N1CCN(C(=O)c2ccc(COc3ccc(Cl)cc3Cl)o2)CC1	11.7%
CS(=O)(=O)c1ccc2nc(NC(=O)CN3C(=O)C4CC=CCC4C3=O)sc2c1 (stereo unspecified)	-9.69%
COC(=O)c1ccc(N2NC(=O)/C(=C/c3cc(OC)c(OC)c(OC)c3)C2=O)cc1	13.4%
C=CCn1c(O)c(N=NC(=O)c2ccc3c(c2)OCO3)c2ccccc21	11.7%
Cc1cc(C)n2nc(CNS(=O)(=O)c3ccc(CC(C)C)cc3)nc2n1	7.85%
O=C(NC1CC1)C1CC(=O)N(C2CCCCC2)C1 (stereo unspecified)	-5.51%
CC(NC(=O)CSc1nnc(-c2cc3cc(Cl)ccc3o2)n1C)c1ccccc1 (stereo unspecified)	16.7%
CNC(C)C#Cc1ccc2c(=O)c3c(OC)cccc3oc2c1 (stereo unspecified)	42.6%
CNC(C)C#Cc1ccc2oc3cccc(OC)c3c(=O)c2c1 (stereo unspecified)	57.7%
CCOc1ccc(S(=O)(=O)N2CCC(C(=O)N3CCCCCC3)CC2)cc1C	21.6%
O=[N+]([O-])c1ccc(N2CCCCC2)cc1SCCO	7.65%
CC(C)NC(=O)c1ccc(CN2CCc3ccccc3C2)cc1	-40%
CC(=O)Nc1ccc(NC(=O)c2ccc(CN3CCc4ccccc4C3)cc2)cc1	28.5%
CCOC(=O)C1=C(C)Nc2sc(C(=O)c3ccc(OC)cc3)c(N)c2C1c1ccc(C(=O)OC)cc1 (stereo unspecified)	26.4%
CCCCCC(=O)NC(=S)Nc1cccc(-c2nc3ncccc3o2)c1	-12.6%
COC(=O)c1ccc(C)c(NC(=O)CSc2nc3[nH]c(=O)cc(O)c3s2)c1	11.9%
Nc1ccc(C(=O)OCC(=O)N2CCc3ccccc3C2)cc1[N+](=O)[O-]	39%
COc1cccc(C(=O)OCC(=O)N2CCc3ccccc3C2)c1	43.9%
COc1cccc(-c2nc(-c3ccccc3)c(-c3ccccc3)[nH]2)c1OCC(=O)O	4.59%
O=[N+]([O-])c1cc(C(F)(F)F)ccc1NC1CCN(Cc2ccccc2)CC1	52.5%
FC(F)Sc1ccc(-n2c(-c3ccc(Cl)cc3)c[n+]3c2CCC3)cc1	-0.67%
CCOc1ccc(C(=O)NCc2ccncc2)cc1OCC	-10.7%
NS(=O)(=O)c1ccc(OC(=O)CNC(=O)OCc2ccccc2)cc1	6.9%
Cc1ccc(S(=O)(=O)N2CCN(C(=O)c3c(-c4ccccc4)noc3C)CC2)cc1C	8.79%
O=C(O)COc1ccc(Br)cc1CP(=O)(c1ccccc1)c1ccccc1	-5.1%
CCOC(=O)c1c(C)nn(-c2ncccc2NC(=O)NC(C)C)c1C	-15.3%

Structure (SMILES)	inhibition
c1ccc(-c2cn(-c3ccccc3)c3[n+]2CCCS3)cc1	-2.11%
Cc1ccc(-c2cn(-c3ccccc3)c3[n+]2CCCS3)cc1	9.74% and -19.1%
CCn1cc(C(=O)NC(=S)Nc2ccccc2[N+](=O)[O-])cn1	26.2%
COCCNC(=O)C(c1ccc(O)cc1)N(Cc1cccs1)C(=O)CCC(=O)Nc1ccccn1 (stereo unspecified)	7.81%
CCn1c(SCc2ccc([N+](=O)[O-])cc2)nnc1C(C)NC(=O)c1ccccc1Br (stereo unspecified)	-7.9%
COc1ccc(CNC(=O)c2cc3c(C)nc4ccccc4c3o2)c(OC)c1	31.7%
COC(=O)C1CC(c2ccc(Cl)cc2)=NO1 (stereo unspecified)	10.9%
O=C(OCC1CC(c2ccccc2)=NO1)c1ccc(Cl)cc1 (stereo unspecified)	25.9%
CC(NS(=O)(=O)c1ccc2c(c1)oc(=O)n2C)c1ccccc1 (stereo unspecified)	-7.19%
CC1Oc2ccccc2N(CC(=O)NC2CCCCC2)C1=O (stereo unspecified)	-12.6%
COc1ccc(S(=O)(=O)N=Nc2c(O)[nH]c3ccccc23)cc1	2.14%
O=C(Nc1cccc(Br)c1)c1ccc(OC2CSC2)cc1	79.7%
O=C(NCCNC(=O)c1cccc(O)c1)c1cccc(O)c1	-13.5%
CCOC(=O)c1cc2c(C)[nH]c(C)c2cc(C(=O)OCC)c1=O	-5.61%
CC(Oc1ccc(Cl)cc1Cl)C(=O)Nc1ccc(O)cc1 (stereo unspecified)	-1.96%
CC(=O)Nc1ccc(NC(=O)C(C)Oc2ccc(Cl)cc2Cl)cc1 (stereo unspecified)	4.67%
CC(=O)c1cnc(Nc2nc(C)c3cc(C)c(C)cc3n2)nc1C	16.2%
COc1ccc(-c2cc3ccccc3oc2=O)cc1	24.3%
O=c1oc2ccccc2cc1-c1nc(-c2ccccc2)no1	-0.8%
COc1ccc(-c2nc3c(c(SCC(=O)N4CCOCC4)n2)COC(C)(C)C3)cc1	-3.27%
CC1CCCCC1NC(=O)CN1C(=O)NC(C)(c2ccc(OC(F)F)cc2)C1=O (stereo unspecified)	-1.28%
Cc1nnc(NC(=O)c2ccc3ccccc3c2)s1	9.74%
CCn1nnnc1NC(=O)c1ccc2ccccc2c1	-1.96%
Cc1ccccc1NC(=O)c1ccc2ccccc2c1	40.9%
CCCn1nnnc1NC(=O)COc1ccc(Cl)c(C)c1	74.2%
CCCCC(=O)Nc1nnnn1CCC	12.9%

Structure (SMILES)	inhibition
CCCn1nnnc1NC(=O)c1cc(Br)ccc1OC	66.1%
CCCn1nnc(NC(=O)c2ccc3ccccc3c2)n1	-1.15%
CCCn1nnnc1NCc1ccc(Cl)cc1Cl	1.4%
CC(Oc1ccccc1)C(=O)OCC(=O)Nc1ccc2c(c1)OCO2 (stereo unspecified)	23.9%
CCOC(=O)c1sc2nc(C)nc(N3CCN(S(=O)(=O)c4ccccc4)CC3)c2c1C	34.9%
CCOC(=O)c1c(-c2ccccc2Cl)cn2ccccc12	3.48%
CCCCn1c(=O)[nH]c(=O)c2c1nc(-c1ccc(C(F)(F)F)cc1)n2C	2.06%
C=CCn1c(CCC)nc2ccccc21	59.2%
Cc1ccc(CNC(=O)COC(=O)CSc2ccc(Br)cc2C)cc1	71.4%
CN(CC(=O)Nc1cccc(F)c1)C(=O)c1ccccc1OCC(=O)Nc1cccc(C(F)(F)F)c1	1.32%
CCc1cc2cc(C)ccc2nc1SCC(=O)NNC(=O)c1ccco1	-31.6%
O=C(O)c1cccc(S(=O)(=O)N2CCC(n3nnc4cc(C(F)(F)F)ccc43)CC2)c1	3.59%
CC(=O)c1cccc(NC(=O)N(c2ccccc2)c2ccccc2)c1	4.45%
Cc1ccc(S(=O)(=O)NCCc2nnc3ccc(SCC(=O)Nc4nc(C)cs4)nn23)cc1	-6.91%
CC1=CC(C)(C)Nc2ccc(OC(=O)CCN3C(=O)c4ccccc4C3=O)cc21	19%
CC1=CC(C)(C)Nc2ccc(OC(=O)CN3C(=O)c4cccc5cccc(c45)C3=O)cc21	78.9%
COc1ccc([C@H]2CC(=O)C=C(c3cccc(OC(F)(F)F)c3)C2)cc1	24.7%
NC(=O)Nc1cc(Cl)ccc1Cl	-13.6%
NC(=O)N/N=C1\CCS(=O)(=O)c2ccc(F)cc21	1.74%
S=C(NC1CCCCCC1)NC1CCCC1	71.8%
O=c1[nH]c(-c2ccncc2)nc2ccccc12	26.6%
c1ccc(-c2nc3ccccc3[nH]2)nc1	20.2%
O=C(COc1ccc(/C=N/NC(=O)C(=O)N2CCCCCC2)cc1)Nc1ccccc1Cl	74.1%
Cc1ccc(C)c(S(=O)(=O)NCC(c2ccco2)N2CCc3ccccc3C2)c1 (stereo unspecified)	10.8%
COc1ccc(C(=O)NC(C)c2ccc(-n3ccnc3)cc2)cc1[N+](=O)[O-] (stereo unspecified)	6.19%
CC(NC(=O)c1ccc(N(C)C)c([N+](=O)[O-])c1)c1ccc(-n2ccnc2)cc1 (stereo unspecified)	8.22%

Structure (SMILES)	inhibition
O=C(Nc1ccccc1C(F)(F)F)c1ccsc1	-9.54%
CN(Cc1cnn(C)c1)Cc1nc(COc2ccccc2)no1	12.5%
COc1ccc(OC)c(NC(=O)CSC2=NN3CCCC(=O)N=C3S2)c1	-10.2%
O=C(CNCc1ccco1)Nc1ccccc1-n1cccc1	5.71%
O=C(NCC(c1ccco1)N1CCN(c2ccccc2)CC1)C(=O)NC1CCCCC1 (stereo unspecified)	-8.96%
Cc1cc2c(cc1C)N(C(=O)CSC1=NCCS1)C(C)(C)c1ssc(=S)c1-2	27.9%
Cn1c(O)c(N=NC(=O)c2cc(-c3cccs3)nc3ccccc23)c2ccccc21	-7.82%
CCOC(=O)c1cc(=O)c2ccc(OCC(=O)Nc3ccccc3)cc2o1	0.19%
Cc1ccc(OCC(=O)OCC(=O)c2ccccc2)cc1C	20.6%
COc1ccc(C(=O)c2ccccc2)c(O)c1	26.2%
O=C(COc1ccc2oc(-c3ccccc3)cc(=O)c2c1)Nc1ccccc1	52.2%
CC(C)(C)OC(=O)COc1cc(O)c2c(=O)cc(-c3ccccc3)oc2c1	53.9%
O=C(COc1cc(O)c2c(=O)cc(-c3ccccc3)oc2c1)c1ccccc1	-7.87%
NC(=O)c1ccc(NC(=O)CN2CCOCC2)cc1	-9.52%
Oc1ccc(/C=N/NP(=S)(c2ccccc2)c2ccccc2)c(O)c1O	-2.4%
COc1ccc(OC)c(/C=C/C(=O)OCC(=O)NCc2cccs2)c1	22.8%
N#Cc1cnn2c(N)c(-c3ccc(Cl)cc3)cnc12	-16.2%
CCn1c(CC(=O)Nc2ccc(C)cc2)nnc1SCC(=O)N1CCN(c2ccccc2)CC1	21%
Cc1cc(NC(=O)/C=C/c2ccccc2)no1	17.2%
COC(=O)c1cc(/C=C/c2ccccc2)[nH]n1	15.2%
Cc1cccc(C)c1NC(=S)NCCCN1CCCC1=O	-28.2%
CCOc1ccc(N(CC(=O)Nc2ccc(OC)cc2OC)S(=O)(=O)c2c(C)[nH]c(=O)[nH]c2=O)cc1	25.1%
O=c1c2cnn(-c3ccccc3)c2nc(-c2cccs2)n1-c1ccc(Br)cc1	8.85%
O=c1oc(-c2cccs2)nc2ccccc12	48.8%
N#Cc1c(NCCCO)nc(NCc2ccccc2)c2c1CCN(Cc1ccccc1)C2	26.6%
O=C(OCC(=O)C12CC3CC(CC(C3)C1)C2)c1cnccn1	17.7%

Structure (SMILES)	inhibition
C/C(=N\NC(=O)c1ccccn1)C12CC3CC(CC(C3)C1)C2	54.4%
O=C(NNC(=O)C12CC3CC(CC(C3)C1)C2)c1ccncc1	4.55%
O=C(COC(=O)c1ccccn1)NC12CC3CC(CC(C3)C1)C2	30.9%
CC(C)N1CCN(Cc2nc3ccccc3s2)CC1CCO (stereo unspecified)	8.77%
Cc1cc(C)c2cc(C(=O)Nc3ccc4c(c3)OCO4)[nH]c2c1	-16.4%
CCOC(=O)c1c(NC(=O)C(C)N2CCN(S(=O)(=O)c3cccs3)CC2)sc2c1CCC(C)C2 (stereo unspecified)	-4.48%
Cc1ccc(-c2cc(-c3ccc(C)cc3)[n+](C)o2)cc1	24.7%
COc1ccc(/C=C/C(=O)Oc2ccc(C)cc2)cc1	65.3%
CC1Cc2ccccc2N1C(=O)CCS(=O)(=O)c1cccs1 (stereo unspecified)	15.3%
COc1ccc(CCNC(=O)Cc2ccc(OC)c(OC)c2)cc1OC	13.8%
COc1ccc(C(C)=O)cc1COC(=O)c1cc(C)nc2ccccc12	7.17%
O=C(OCc1cc([N+](=O)[O-])cc2c1OCOC2)c1ccc2ccccc2n1	74.8%
O=C(Cc1ccccc1[N+](=O)[O-])OCc1cccc([N+](=O)[O-])c1	34.7%
COc1ccc(C(C)=O)cc1COC(=O)c1cc2ccccc2cc1O	2.94%
O=C(OCc1cccc([N+](=O)[O-])c1)c1cnccn1	17.7%
Nc1ccccc1C(=O)OCc1ccc([N+](=O)[O-])cc1	3.01%
c1ccc(OCCn2cnc3ccccc32)cc1	1.01%
CSc1ccccc1OCc1cc(C(=O)N(Cc2nccn2C)C(C)C)no1	-13.1%
Cc1ccnc(Nc2nc(-c3sc(C)nc3C)cs2)c1	36.1%
O=C(NCc1cccnc1)c1cccc(F)c1	-1.31%
CCn1cc(C(=O)OCC(=O)NCc2ccc3c(c2)OCO3)c(=O)c2ccc(C)nc21	40.4%
CCC(C(=O)Nc1ccc2c(c1)OCCO2)n1nnc2ccccc2c1=O (stereo unspecified)	6.85%

Source: PubChem BioAssay AID488890 (Southern Research Specialized Biocontainment Screening …, 2010)
